# Tau fluor cs: counter-screen for tau fibril formation inhibitors | tau K18 P301L Alexa594 fluorescence, heparin fibrillization | Potency, µM (series often up to 57.7 µM), for inactives: at the top dose activity change, negative = decrease | 280,000 tested, 0.93% active; also: potency is read from the fitted curve at half-maximal effect; nearly all actives have a fitted effect of over 55% in size
#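 Human K18 P301L tau (15 uM unlabeled plus 0.24 uM Alexa 594-labeled, final) in 100 mM sodium acetate pH 7 was mixed with compound and 20 uM heparin and incubated 6 hr at 37 C.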
# Tau fibril FP: blocks human tau fibril formation measured by polarization. P10636. K18 P301L tau heparin fibrillization, Alexa594 FP, 6 h. Potency, µM (titrated, usually from 57.7 µM), for the others: at the top dose activity, negative = inhibition, most hits filed as inhibitors. 280,000 tested, 0.39% active. AID 1468; also: potency is read from the fitted curve at half-maximal effect; nearly all actives have a fitted effect of over 55% in size
# Target sequence (P10636 561-689 P618L limits assumed): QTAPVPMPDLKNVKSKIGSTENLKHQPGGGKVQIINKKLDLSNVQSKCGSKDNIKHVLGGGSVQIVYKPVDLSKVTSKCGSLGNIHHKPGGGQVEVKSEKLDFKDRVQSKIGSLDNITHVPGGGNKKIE
#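 FP of Alexa 594-tau after heparin (20 uM) induction. Substrate: human K18 P301L, 15 uM unlabeled, 0.24 uM labeled. Buffer 100 mM sodium acetate pH 7. 6 hr, 37 C.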
# Sfp inh: blocks B. subtilis Sfp PPTase activity; Biochemical Sfp PPTase activity, qHTS; Potency, µM, without a hit: largest response in the series, negative = inhibition, actives largely listed as inhibitors; 310,000 tested, 3.5% active;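 also: the enzyme is Sfp with the accession as filed and its product quenches rhodamine fluorescence; potency is read from the fitted curve at half-maximal effect; 0% = enzyme reaction without inhibitor and -100% = no enzyme wells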
#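 Step 1, compound plus 15 nM Sfp-PPTase, 15 min, room temperature. Step 2, add rhodamine-CoA (5 uM) and BHQ-2-YbbR (12.5 uM). Step 3, read 525/598 nm fluorescence at 0 and 30 min.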
# Tau fibril ThT: inhibitors of human tau fibril formation, thioflavin T binding; AID 1460; recombinant tau K18 P301L, heparin-induced fibrillization, ThT fluorescence; 270,000 tested, 2.1% active; Potency, µM (doses to about 57.4 µM), without a hit: at the top dose activity, negative = inhibition, hits mostly inhibitors; also: potency is read from the fitted curve at half-maximal effect; nearly all actives have a fitted effect of over 55% in size
#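 ThT emission at 510 nm, taken 1 hr after adding 30 uM dye, quantifies aggregates formed when 20 uM heparin acts on human tau K18 P301L for 6 hr at 37 C.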
# FBPA coupling cs: counter-screen for Giardia aldolase inhibitors: coupling enzyme system; coupling enzyme system counterscreen, AmpLite Red fluorescence; activity change, negative = inhibition, % at 58.2 µM, hits read low; 290,000 tested, 0.67% active; AID 2472; in the data active = activity change below about -30%
#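 Activity here indicates interference with the coupling reaction, not aldolase inhibition. Compounds at 57.5 uM final met coupling enzymes for 10 min at RT; substrate and AmpLite Red detection followed, with a 525/598 nm fluorescence read after 20 min.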
# Starred values were filed as active, the others as inactive; ? = inconclusive; . = not tested or not shown; ! = repeats disagree; [ ] = dose if it differs, or a comment. Hits are enriched below; roughly 5.2% of the tested compounds scored in any of these assays. Unless noted, calls follow the shape of the dose curve; as a rule, active = well fitted curve in the direction sought with a large enough effect; inconclusive = small, poorly fitted or top-dose-only effect, or another doubt; inactive = no such curve, though single readings can be large; an effect the other way counts as inactive or inconclusive. Unless noted, % is scaled to controls: 0 for no effect and ±100 for the full control effect.
SMILES,Tau fluor cs,Tau fibril FP,Sfp inh,Tau fibril ThT,FBPA coupling cs
Cn1nnc(NC(=O)c2ccco2)n1,2%,-1%,19%,-1%,0
COC(=O)c1ccc(Nc2nc(-c3ccc(C)cc3)nc3ccccc23)cc1,?,3.5µM*,.,-17%,.
CC(=Nc1ccccc1N)c1c(C)cc(=O)n(O)c1O,.,.,?,.,-30*!
CCOC(=O)c1ccc(Oc2cn[nH]c2-c2ccc(O)cc2O)cc1,13µM*[quencher],?,0%,?,0
O=C1CCCc2c1cc(C(=O)NCc1ccco1)c(=O)n2-c1ccc(Cl)cc1,8%,0%,56µM*,-1%,-4
Cc1ccc(S(=O)(=O)/C=C/C#N)cc1,-5%,-20%,2.8µM*,?,1
COc1cccc(C(=O)NC(=S)Nc2ccc(N(C)C)cc2)c1,?,5%,?,7.9µM*,2
CCN(CC)CC1CCN(c2ncc3ncnc(Nc4ccc(F)c(Cl)c4)c3n2)CC1,?,?,-21%,?,1
CN(C)/N=C/c1ccc([N+](=O)[O-])cc1[N+](=O)[O-],-19%,-2%,56µM*,?,-6
COc1cc(-c2nc(C(N)=O)c3c(n2)n(-c2cccc(C)c2)c(=O)n3C)cc(OC)c1OC,2%,-5%,.,3%,.
CCOc1cc(/C=N\NC(=O)Cc2ccccc2)ccc1OCC(=O)Nc1ccc(C)c(C)c1,-11%,-2%,3%,-12%,-1
CC(C)CN(C(=O)CSc1nnc(-c2ccco2)o1)c1c(N)n(Cc2ccccc2)c(=O)[nH]c1=O,1%,3%,79µM*,6%,2
CCN1CCc2c(sc(N)c2C(N)=O)C1,-7%,?,50µM*,?,-15
N#Cc1ccc(CN2CC[C@@]3(CCCN(S(=O)(=O)c4ccccc4)C3)C2)cc1,.,.,28%,.,1
O=C1c2ccccc2C(=O)N1OS(=O)(=O)c1ccccc1,-15%,?,10µM*,?,0
O=C(Nc1cc(Cl)cc(Cl)c1)C(c1ccccc1)N1CCCCC1 (stereo not drawn),-11%,-2%,1%,-8%,0
C=C1CCC[C@]2(C)C[C@H]3OC(=O)C(CNCC(C)C)[C@H]3CC12 (stereo partly drawn),.,.,0%,.,-1
CCCOc1ccc(C(=O)Nc2ccc(N3CCN(C(C)=O)CC3)cc2)cc1,-19%,-3%,2%,2.2µM*,-3
CCCn1ccc2c(OCC(=O)Nc3ccc(OC)c(OC)c3)cccc2c1=O,-20%,-2%,.,-12%,.
S=C(Nc1ccc2nsnc2c1)N1CCCCC1,-15%,?,?,?,-29
CCCCC/C=C\C\C=C/C=C/C=C/[C@@H](SCC(NC(C)=O)C(=O)O)[C@@H](O)CCCC(=O)O (stereo partly drawn),-9%,4%,2%,-9%,2
CCOC(=O)c1cnc2ccc(Cl)cc2c1Nc1ccc(OCC)cc1,-20%,?,.,?,.
NC(=O)N/N=C/c1cn(-c2ccccc2)nc1-c1cccs1,-25%,-12%,-3%,16%,0
COc1ccc2cc(-c3nc(Cl)c4c5c(sc4n3)CCCC5)c(=O)oc2c1,-4%,4%,.,?,.
O=C(NCCNC(=O)c1cc(OCC(F)(F)F)ccc1OCC(F)(F)F)Nc1cccc(C(F)(F)F)c1,?,10µM*,?,-19%,-3
SMILES,Tau fluor cs,Tau fibril FP,Sfp inh,Tau fibril ThT,FBPA coupling cs
Cc1ccc2c(=O)cc(C(=O)Nc3c(C(=O)c4ccccc4)oc4ccccc34)oc2c1C,-4%,5%,.,-6%,.
COc1ccc2c(CNCCc3ccccc3)c(C(=O)O)n(Cc3cccc(F)c3)c2c1,-13%,-3%,.,-11%,.
CC(C)(C)C(=O)[C@@H]1[C@@H]2C(=O)N(C3CCCCC3)C(=O)[C@@H]2[C@H]2c3ccccc3C=CN12,?,?,-18%,32µM*,-24
Oc1c(Cl)cc(CN2CCCCC2)c2cccnc12,.,.,13%,.,-16
Cc1ccc(-c2nn(-c3ccccc3)cc2C=O)o1,-7%,0%,40µM*,-16%,-18
Cc1ccc2nc(-c3ccc(Cl)c(NC(=O)c4ccc5c(c4)OCCO5)c3)oc2c1,-13%,-5%,.,-7%,.
CC(=O)Nc1cccc(NC(=O)CSc2cn(CC(=O)N3CCCCCC3)c3ccccc23)c1,-10%,0%,.,-11%,.
COc1ccc(C(=O)N/C(=C\c2ccco2)C(=O)OCc2ccco2)cc1,-13%,-2%,7%,.,-1
CCCNC(=O)COCc1cc(-c2ccc(F)cc2)on1,1%,-4%,.,-6%,.
CCOC(=O)c1ccc(-n2c(N)c(C(=O)NCc3ccco3)sc2=S)cc1,-22%,0%,35µM*,?,-11
O=C(CSc1nnc2c(n1)[nH]c1ccccc12)Nc1ccc2c(c1)OCO2,?,-1%,45µM*,?,0
N[C@H](CCC(=O)N[C@H](CSN=O)C(=O)NCC(=O)O)C(=O)O,-22%,?,32µM*,22µM*,1
CCOc1cc(C2C(C(=O)OC)=C(C)NC3=C2C(=O)c2ccccc23)c(Br)cc1OC (stereo not drawn),16µM*[quencher],0%,.,?,.
CCCC(=O)Nc1nc(C)c(-c2csc(Nc3cc(OC)ccc3OC)n2)s1,14µM*[quencher],?,-19%,?,-1
COc1cccc(C(=O)CSc2nccn2C)c1,.,.,56µM*,.,0
Cc1cc(C)cc(OCC(O)CN2CCC(CN3C(=O)c4cccc5cccc(c45)C3=O)CC2)c1 (stereo not drawn),2%,2%,-1%,-5%,0
O=C(c1ccc2c(c1)N(Cc1ccc(Cl)cc1)C(=O)c1ccccc1S2(=O)=O)N1CCCC1,-17%,4%,.,-17%,.
CCn1c(N)c(C(N)=O)sc1=S,3%,-2%,14µM*,-12%,3
O=C(CSc1nc(-c2ccccc2)ns1)N1CCOCC1,-15%,0%,40µM*,-6%,3
